The source of these data is PubChem BioAssay (EPA / NIEHS).

“And” between values parts separate entries of the source, which are not always exact repeats. Equal entries are not always repeated. Records with an inconclusive call do not appear. The source made the active and inactive calls. How the source made its calls: active means hit-call score of the fitted dose curve at least 0.9, where 1 is the maximum; inconclusive means response in the unintended direction; inactive means score below 0.9.

The target in the experiment is human Constitutive Androstane Receptor (CAR), NR1I3 (gene 9970) (UniProt Q14994). The experiment is described as follows: NVS_NR_hCAR_Antagonist: NovaScreen (NVS) Nuclear Receptor Binding Assay for human Constitutive Androstane Receptor Antagonism (CAR) (AID 2283344). On the procedure: NVS_NR_hCAR_Antagonist is a biochemical, single-readout assay that uses extracted gene-proteins in a cell-free assay. Measurements were taken 1 hour after chemical dosing in a 384-well plate.NVS_NR_hCAR_Antagonist is one of one assay component(s) measured or calculated from the NVS_NR_hCAR_Antagonist assay. It is designed to make measurements of fluorescent resonance energy transfer, a form of binding reporter, as detected with fluorescent resonance energy transfer signals by Time-Resolved Fluorescence Resonance Energy Transfer (TR-FRET) technology.Data from the assay component NVS_NR_hCAR_Antagonist was analyzed into 1 assay endpoint. This assay endpoint, NVS_NR_hCAR_Antagonist, was analyzed in the positive analysis fitting direction relative to DMSO as the negative control and baseline of activity. Using a type of binding reporter, loss-of-signal activity can be used to understand changes in the binding as they relate to the gene NR1I3. Furthermore, this assay endpoint can be referred to as a primary readout, because the performed assay has only produced 1 assay endpoint. To generalize the intended target to other relatable targets, this assay endpoint is annotated to the nuclear receptor intended target family, where the subfamily is non-steroidal.
Chain of human Constitutive Androstane Receptor (CAR), NR1I3 (gene 9970) (Q14994 whole entry, looked up): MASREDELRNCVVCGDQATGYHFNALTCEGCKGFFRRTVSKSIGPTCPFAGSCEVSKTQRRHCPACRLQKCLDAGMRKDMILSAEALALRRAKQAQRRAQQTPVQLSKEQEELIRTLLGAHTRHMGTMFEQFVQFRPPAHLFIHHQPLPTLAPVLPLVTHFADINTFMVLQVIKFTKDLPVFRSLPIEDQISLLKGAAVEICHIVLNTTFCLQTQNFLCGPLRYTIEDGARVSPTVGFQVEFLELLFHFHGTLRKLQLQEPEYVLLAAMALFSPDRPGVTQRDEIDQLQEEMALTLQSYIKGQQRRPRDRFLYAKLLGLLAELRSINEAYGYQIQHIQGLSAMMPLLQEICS
Binding assays used specific radioligands (tritiated, iodinated) with non-radioactive competitive displacement ligands in agonist or antagonist protocols (as indicated) and various reference compounds and inhibitors to titrate specific binding to receptors and transporters. Most enzyme assays (CYPs, kinases, phosphatases, proteases, HDACs) used recombinant protein and specific substrates (fluorescence mostly, some colorimetric and radioactive) and inhibitors, followed by a biochemical separation of substrate and product. All assays for the biochemical HTS were initially run in duplicate at a single concentration (10 uM for CYP450 assays and 25 uM for all others). […] Each assay was run with positive and negative controls, and concurrent controls on every plate. The follow-up (secondary) screen tested active chemical-pairs in concentration series, as well as a few additional assays not tested in the primary screen, some selected negative inactives, and several cases re-run in the concentration series for confirmatory purposes.
For the molecule `COC(=O)c1ccccc1C(=O)O`, the outcome was inactive. What is called AC50 is the concentration giving half of the maximal activity seen. For `CC(C)(c1ccc(O)cc1)c1ccc(O)cc1`, the AC50 is 90.5 nM (active) and 367 nM (active). In the case of `CC1(C)C(C=C(Cl)Cl)C1C(=O)OCc1cccc(Oc2ccccc2)c1` (stereo not given), the call was inactive.

With `CCOC(=O)[C@H](C)Oc1ccc(Oc2nc3ccc(Cl)cc3o2)cc1`, the AC50 is 0.182 µM (active). `CCCCOCCOCCOCc1cc2c(cc1CCC)OCO2`: the molecule was called inactive. For `CCCOC(=O)c1ccc(C(=O)OCCC)nc1`, the call was inactive.

Regarding `O=C(O)C1(C(=O)Nc2ccc(Cl)cc2Cl)CC1`, the AC50 is 9.08 µM (active). Still for that read-out and setting: for `N[C@@H](Cc1cc(I)c(Oc2ccc(O)c(I)c2)c(I)c1)C(=O)O` the value was 20 µM (active). Still for that read-out and setting: for `CCCCC(CC)CN1C(=O)C2C3C=CC(C3)C2C1=O` (stereo not given) the value was 12.3 µM (active). On to `COC(=O)c1ccc(CNS(C)(=O)=O)cc1S(=O)(=O)NC(=O)Nc1nc(OC)cc(OC)n1`, for which the outcome was inactive. Same read-out and setting: for `CCCN(CCC)C(=O)SCC` the value was “inactive”. `C=CCOC(Cn1ccnc1)c1ccc(Cl)cc1Cl` (stereo not given): the AC50 was 9.8 µM (active). As for `CCOC(=O)NCCOc1ccc(Oc2ccccc2)cc1`, the molecule was called inactive. For `CCC(O)=C1C(=O)CC(C(=O)O)CC1=O` (stereo not given), the result was inactive. For `CCCCC(CC)COC(=O)c1ccccc1C(=O)O` (stereo not given), the outcome was inactive.
